Compound activity deposited in PubChem BioAssay by The Scripps Research Institute Molecular Screening Center.
hgDAF-12 ag: hgDAF-12 agonism, primary luciferase screen. 370,000 tested, 1.8% active. HEK293 GAL4-hgDAF12 UAS-luciferase reporter, agonist luminescence; normalized to butyrate control. activation, % at 6.8 µM;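 active means activation above a cutoff set at the mean of all screened compounds plus 3 SD, cut at about 10% in these data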;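 further: 0% = DMSO wells and 100% = sodium butyrate wells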
hcDAF12 agonist: activators of H. contortus DAF-12 nuclear receptor; HEK293 hcDAF-12 lit1-tk-luc reporter, luminescence; 0% DMSO, 100% Δ7-dafachronic acid; activation, % at 6.8 µM; 370,000 tested, 1.4% active; AID 652067;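 active means activation above the mean of all tested compounds plus 3 SD, cut at about 5.5% in these data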;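 further: 100% = response to 3 µM Δ7-dafachronic acid high control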
FXN GAA850 act: frataxin GAA850 promoter activation; activation, % at 6 µM; HEK293 lucGAA850 FXN promoter luciferase reporter, 24 h; percent of 10 µM SAHA response; 360,000 tested, 0.56% active; AID 540364;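 active means activation above the average of all compounds screened plus 3 SD, cutoff fixed separately per campaign, cut at about 7.5% in these data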;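 further: 0% = DMSO wells and 100% = 10 µM SAHA wells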
ssDAF-12 act: activators of S. stercoralis DAF-12 nuclear receptor | HEK293 ssDAF-12/GRIP1 lit1-tk-luc reporter, luminescence; % of 3 µM dafachronic acid response | activation, % at 6.8 µM | 370,000 tested, 1% active;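 active means activation above the mean over all tested compounds plus 3 SD, cut at about 0.9% in these data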;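 further: 0% = DMSO-only wells and 100% = 3 µM delta7-dafachronic acid wells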
DAX1 inh-1: inhibitors of human orphan nuclear receptor DAX1 (NR0B1); 340,000 tested, 0.99% active; inhibition, % at 6.75 µM; P51843; HEK293 Gal4-DAX1 luciferase reporter, luminescence;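 active means inhibition above the mean over all tested compounds plus 3 SD, cut at about 4.2% in these data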;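 further: 0% = DAX1-transfected cells with DMSO and 100% = empty-vector control cells with DMSO; inhibition shows as a rise in luminescence from relieved DAX1 repression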
DAX1 inh-2: DAX1 (NR0B1) inhibition, primary screen; 370,000 tested, 1.1% active; HEK293T StAR-luciferase reporter, SF-1/DAX-1 repression relief; inhibition, % at 6.8 µM; AID 652010;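 active means inhibition above the mean over all tested compounds plus 3 SD, cut at about 3.6% in these data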;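 further: 0% = DAX-1 cells with DMSO and 100% = cells lacking DAX-1 with DMSO; higher inhibition means more luminescence from relief of DAX-1 repression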
DAX1 inh confirm: NR0B1 (human) inhibition, confirmation; 2,400 tested, 87% active; shares compounds with DAX1 inh-2; inhibition, % at 6.8 µM; HEK293T StAR-promoter luciferase reporter, SF-1/DAX-1 repression;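 active means inhibition above the average of every tested compound plus 3 SD, cut at about 3.8% in these data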;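 further: 0% = DAX-1 cells with DMSO and 100% = no DAX-1 control cells with DMSO; active compounds raise luminescence by relieving repression of the StAR reporter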
Target sequence (P51843 whole entry, looked up): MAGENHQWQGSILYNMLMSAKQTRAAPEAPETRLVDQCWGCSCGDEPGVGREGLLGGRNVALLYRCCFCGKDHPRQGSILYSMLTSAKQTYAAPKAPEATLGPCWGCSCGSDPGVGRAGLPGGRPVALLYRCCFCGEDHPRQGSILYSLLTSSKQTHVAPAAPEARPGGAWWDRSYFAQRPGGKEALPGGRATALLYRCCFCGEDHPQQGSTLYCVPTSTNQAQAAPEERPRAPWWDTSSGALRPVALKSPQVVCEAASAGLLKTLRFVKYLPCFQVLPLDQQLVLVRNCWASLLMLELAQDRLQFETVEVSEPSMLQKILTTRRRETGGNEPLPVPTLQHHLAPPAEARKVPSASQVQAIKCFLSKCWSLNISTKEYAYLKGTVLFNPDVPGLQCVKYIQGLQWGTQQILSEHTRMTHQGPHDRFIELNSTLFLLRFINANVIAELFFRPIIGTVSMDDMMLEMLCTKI
SF1 AF2mut Luc: counter-screen for DAX1 inhibitors: nonselective inhibitors with SF-1 AF2 mutant | shares compounds with DAX1 inh-2 | HEK293 StAR-luciferase, luminescence | inhibition, % at 6.8 µM | 2,400 tested, 78% active | AID 652136;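 active means inhibition above the mean of all tested compounds plus 3 SD, cut at about 3% in these data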;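 further: 0% = DAX-1 transfected cells with DMSO and 100% = cells without DAX-1 with DMSO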
Starred values were filed as active, the others as inactive; / = not tested or not shown. This is a sample that favours compounds with a hit; in the whole collection about 4.5% have one here.

SMILES	hgDAF-12 ag	hcDAF12 agonist	FXN GAA850 act	ssDAF-12 act	DAX1 inh-1	DAX1 inh-2	DAX1 inh confirm	SF1 AF2mut Luc
CCCCNC(=O)NS(=O)(=O)c1ccc(NC(=O)CSc2ncnc3scc(-c4ccc(C)cc4)c23)cc1	4.0	2.7	/	0.1	/	-0.3	/	/
O=C(NN=Cc1ccc2c(c1)OCO2)c1ccccc1	9.6	6.0*	3.3	0.7	3.2	5.3*	11.3*	5.8*
S=c1[nH]nc(-c2n[nH]c3c2CCC3)n1N=Cc1ccc(OCc2ccccc2)cc1	9.5	-0.2	/	-0.7	/	-0.1	/	/
Cc1ccc(C(=O)NC2CCc3ccccc3C2=O)cc1 (stereo unspecified)	13.2*	3.3	4.8	-0.7	2.3	5.5*	4.6*	3.3*
CC1=NOC(=O)/C1=C\c1ccc2c(c1)OCO2	-1.0	0.3	0.7	-1.1	-0.1	0.3	/	/
O=c1cccc(-c2ccc3ccccc3c2)o1	6.7	0.1	/	-0.6	/	6.6*	5.0*	3.1*
Cc1c(C(=O)NCC2CCCO2)oc2ccc(S(=O)(=O)N3CCCCC3)cc12 (stereo unspecified)	-1.5	-1.2	2.3	-1.5	0.5	-0.8	/	/
COc1cccc(C(=O)Nc2nnc(SCC(=O)Nc3ccc(NC(C)=O)cc3)s2)c1	8.6	5.6*	2.4	0.2	1.2	10.2*	9.1*	6.6*
COC(=O)C1CN(Cc2ccc(OC)cc2)CCS(=O)(=O)N1Cc1ccc(OC)cc1 (stereo unspecified)	-1.6	0.2	/	-0.8	/	-1.6	/	/
COCCCNC(=O)C[C@H]1C[C@H](C(=O)N2CCOCC2)[C@@]2(CCC3CCCC3)c3[nH]c4cc(-c5ccco5)ccc4c3CCN2C1=O	-2.3	0.4	2.0	-1.3	-1.3	5.8*	0.5	0.6
CC(C)C[C@H]1COc2cccc(F)c2S(=O)(=O)N1Cc1cn(CCC2OCCCO2)nn1	0.7	-2.2	/	-1.0	/	-0.8	/	/
Cc1cccc(Cn2cc(COC(=O)NCCc3c[nH]c4ccccc34)nn2)c1	1.3	-0.8	/	-0.9	/	-1.0	/	/
O=[N+]([O-])c1ccc(C=NN2CCCCCC2)cc1	9.5	4.2	1.8	0.3	5.6*	6.7*	6.9*	5.7*
CCC(=O)Nc1ccc(-c2nnc(-c3ccccc3)o2)cc1	10.5*	2.5	0.3	0.8	2.3	4.5*	14.5*	4.5*
Cc1ccccc1OCC1CNC(=O)O1 (stereo unspecified)	-2.2	0.2	0.5	-1.4	0.1	-0.6	/	/
CN1C(=O)CSc2ccc(NC(=O)N3CCc4ccccc43)cc21	9.4	3.2	-1.0	0.0	2.3	5.9*	6.3*	1.5
O=C(NCC(c1ccccc1)c1ccccc1)[C@H](Cc1c[nH]c2ccccc12)NC1(C(=O)NC2CCCCC2)CCCCCC1	-1.0	0.3	/	-2.1	/	/	/	/
O=C(NCCC(=O)N1CCCCCCC1)c1ccc(Cl)cc1	1.8	-1.4	-1.6	-1.0	0.2	0.4	/	/
O=C(O)c1[nH]c2ccccc2c1NS(=O)(=O)c1ccc(F)cc1	5.1	4.8	1.6	0.7	1.2	0.3	/	/
CN(CCc1ccccc1)C(CCc1ccccc1)C(=O)Nc1ccc2c(c1)OCCO2 (stereo unspecified)	2.5	2.5	/	-0.7	/	-0.1	/	/
O=C(Nc1ccccn1)c1ccc(C(=O)Nc2ccccn2)cc1	/	/	-0.5	/	0.2	/	/	/
Cc1cc(N2CCN(Cc3ccc4c(c3)OCO4)CC2)n2nc(C)nc2n1	-1.3	-2.7	/	-1.4	/	-0.2	/	/
COc1ccc(/C=C/c2cc(O)cc(O[C@@H]3O[C@H](CO)[C@@H](O)[C@H](O)[C@H]3O)c2)cc1O	9.6	3.5	0.2	0.3	/	5.2*	13.2*	7.4*
COc1ccc(S[C@]2(C(=O)N(C)C)CC(=O)N(C(=O)C3CC3)[C@@H]2c2ccc(OC)cc2)cc1	-2.1	0.0	/	-1.3	/	-2.2	/	/
COc1cc(NC(=O)c2ccccc2)c(C)cc1NC(=O)CSc1nnc(-c2ccco2)n1Cc1ccco1	-2.7	1.0	/	-1.0	/	0.0	/	/
SMILES	hgDAF-12 ag	hcDAF12 agonist	FXN GAA850 act	ssDAF-12 act	DAX1 inh-1	DAX1 inh-2	DAX1 inh confirm	SF1 AF2mut Luc
O=C(NC1CC1)c1sc2cc([N+](=O)[O-])ccc2c1Cl	-0.4	-0.1	2.5	-1.5	-0.4	-0.7	/	/
c1ccn2c(SCc3ccc4c(c3)OCCO4)nnc2c1	4.1	3.0	2.8	-0.7	1.9	4.5*	5.3*	3.5*
C(=C\c1ccccc1)/CSc1nnc(COc2ccccc2)n1Cc1ccco1	0.5	1.1	/	-1.0	/	-0.7	/	/
CCOC(=O)[C@@]12CN(C(=O)OC(C)(C)C)CC=C1N(Cc1ccc(OC)cc1)C(=O)[C@H]2CC(=O)NCCC(C)C	-1.8	-2.6	/	-1.3	/	-0.7	/	/
CCCCN(C(=O)c1nn(C)c(=O)c2ccccc12)c1c(N)n(CC(C)C)c(=O)[nH]c1=O	-1.0	0.2	-1.6	-1.3	0.2	0.4	/	/
COC(=O)c1ccc(NC(=O)c2nc(S(=O)(=O)Cc3cccc(C)c3)ncc2Cl)cc1	-9.4	-3.5	4.9	-1.1	0.3	-2.2	/	/
O=C(CCCN1C(=O)/C(=C\c2ccccc2)SC1=S)Nc1ccc(C(=O)O)cc1	-0.7	-0.4	-0.5	-1.3	1.3	0.4	/	/
COc1cccc(/C=C/C(=O)NNC(=O)c2ccco2)c1OC	9.9	3.7	3.5	0.2	0.7	4.9*	9.1*	6.5*
Cn1c(NCc2ccccc2Cl)nc2ccccc21	8.8	2.3	4.4	-0.7	8.2*	6.5*	9.7*	5.9*
O=C(NOCc1ccccc1)c1ccc(Cl)cc1	6.3	2.0	1.6	0.8	0.4	8.6*	10.9*	6.2*
C#CCN(C[C@H]1[C@H](OC(=O)Nc2cccs2)[C@H](OC(=O)Nc2cccs2)C[C@H]2C(=O)N(c3ccccc3)C(=O)[C@@H]12)S(=O)(=O)c1ccc(C)cc1	-3.1	-1.7	-1.5	-1.0	0.1	4.6*	-0.4	-0.4
O=C(Nc1ccc(Cl)cc1)Nc1ccccc1C(=O)O	10.2	4.2	0.5	0.2	-1.9	5.3*	9.0*	4.0*
O=C(O)CSc1nc2ccccc2[nH]1	0.4	-0.5	0.4	-0.5	-1.4	0.6	/	/
COc1ccc(NC(=O)C(C)N2C(=O)c3ccccc3S2(=O)=O)c(OC)c1 (stereo unspecified)	-1.3	-1.7	2.5	-1.5	0.3	1.2	/	/
C/C(=N/NC(=O)c1ccncc1)c1ccc(NC(=O)c2ccc(Cl)cc2Cl)cc1	6.0	2.5	2.7	0.0	1.8	5.3*	3.1	0.1
O=C(CSc1nnc(-c2ccccc2)n1-c1ccc(Cl)cc1)c1ccc(F)cc1	-0.6	-2.1	/	-1.6	/	-1.3	/	/
Cc1ccc(C(=O)CN2C(=O)NC3(CCCCCC3)C2=O)c(C)c1	6.1	2.2	3.8	-0.7	1.4	5.5*	4.2*	3.8*
